# According to the supplement of paper PMC3334620:
# In all, about 33,000 sequences were measured (“E-score (-0.5 to 0.5)”: median about -0.035, highest 2% from about 0.34 on). What follows is part of a selection rich in the highest values, with near analogues and random picks from the rest.
# Target: T1, Mot3 (UniProt P54785)
# T1 sequence: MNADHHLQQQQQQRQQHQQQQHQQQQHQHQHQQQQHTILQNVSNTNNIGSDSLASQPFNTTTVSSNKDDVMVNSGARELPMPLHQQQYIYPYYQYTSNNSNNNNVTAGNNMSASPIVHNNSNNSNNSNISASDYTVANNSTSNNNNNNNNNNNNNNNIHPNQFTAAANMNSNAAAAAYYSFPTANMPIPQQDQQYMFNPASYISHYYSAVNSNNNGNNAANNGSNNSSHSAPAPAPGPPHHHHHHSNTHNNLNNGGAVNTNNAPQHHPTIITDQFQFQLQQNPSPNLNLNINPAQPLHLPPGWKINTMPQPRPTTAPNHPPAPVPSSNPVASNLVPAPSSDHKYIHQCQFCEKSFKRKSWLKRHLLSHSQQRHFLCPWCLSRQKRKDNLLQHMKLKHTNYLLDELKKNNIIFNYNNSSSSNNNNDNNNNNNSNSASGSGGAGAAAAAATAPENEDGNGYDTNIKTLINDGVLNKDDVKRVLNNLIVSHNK
# Test: PBM E-score (8-mer binding enrichment) (E-score (-0.5 to 0.5)); higher = stronger / more preferred TF binding
# Settings: protein concentration: 200 nM; construct: GST-full length
# Protocol: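 Universal 'all 10-mer' protein binding microarrays (Agilent AMADID 015681) probed with GST-tagged S. cerevisiae TFs (full-length or DBD) made by in vitro transcription/translation (PURExpress), about 100-200 nM. Bound TF was detected with fluorescent anti-GST. Each ungapped 8-mer (which stands for itself and its reverse complement) is scored by the PBM enrichment score (E-score), a modified Wilcoxon-Mann-Whitney statistic from -0.5 to +0.5, computed with the Universal PBM Analysis Suite. Scale: above 0.35 generally sequence-specific binding.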
row,Sequence,PBM E-score
1,AGACATGG,0.139
2,ACGCTTTG,-0.111
3,CACATGTG,0.194
4,AGACGTTC,-0.008
5,AACACGAG,0.288
6,ATGTAAGC,0.267
7,CTCGGCTA,-0.0141
8,AAGTGCCC,-0.177
9,GTGGCGCA,-0.0264
10,GTCATGTA,0.356
11,CCGGTGCG,-0.0852
12,ACCGACCC,-0.256
13,GGGCACAA,0.0559
14,ATACCTTA,-0.0699
15,AGGCACCT,0.491
16,AGGTAACT,0.297
17,ATACAGGC,0.333
18,GTCTTAAA,-0.131
19,ATGCCTGA,0.376
20,AAGTGTAT,0.117
21,CGTGTAAC,0.351
22,AGGATACA,0.157
23,CCAAAGTC,-0.189
24,AGAAGGCG,0.27
25,GGGTTCTA,-0.176
26,AGGGTAGG,0.0464

row,Sequence,PBM E-score
1,GCAGGCGC,0.361
2,AAAAGGTC,-0.161
3,CGCCTACA,0.224
4,CAATTGCA,-0.0452
5,ACCCTTTG,-0.147
6,ATTACTCA,0.165
7,CTAGGCAG,-0.0742
8,ACACGATC,0.347
9,AACAGCTC,-0.162
10,CGTTAACA,0.244
11,GGCTCTGA,0.00444
12,AGTGTAAT,0.308
13,ACCGTACG,-0.116
14,CATGCCTA,0.245
15,AAAACTCA,0.0802
16,CCGTGTAC,0.34
17,TGGCAACA,0.118
18,ACACGCGG,0.252
19,ACCGTGCC,0.336
20,AATGCCGA,-0.249
21,ATGAACTC,-0.14
22,ATAGGATA,0.00177
23,GGTACATA,0.238
24,AGCACGGA,0.102
25,GTTTTACA,0.371
26,GTTTCATA,-0.0759

row,Sequence,PBM E-score
1,GATGCCTA,0.439
2,AAAGGAAG,0.059
3,CCTTCAAC,0.247
4,AATCAAGC,-0.177
5,GAAGGTGC,0.136
6,TATTACAA,0.297
7,TAAGGCGA,-0.0665
8,CAGGTACA,0.406
9,TCTGGTCA,-0.0723
10,TCCGTTCA,-0.194
11,ATGCGCTG,-0.00636
12,CCCAGGCC,-0.191
13,CGGCAAAG,-0.226
14,CTTCACGC,0.151
15,AGTTACGA,0.138
16,CACAGCTC,0.0935
17,AGCAAGAA,-0.0228
18,TATAGGAA,0.412
19,TGCAGGAA,0.443
20,AGAGGCAT,-0.0714
21,AACCATCT,-0.143
22,ATTGGCAC,-0.068
23,ATTAGAAC,0.0827
24,AAAACATG,0.351
25,ACGTAATG,0.348
26,ATAGGCAT,0.412

row,Sequence,PBM E-score
1,CTGAGGCA,0.257
2,AGGCAAAG,0.472
3,CTCAAGCA,-0.101
4,TGTTAACA,0.361
5,AGCTACAG,-0.0877
6,CTCGGATC,-0.235
7,CAAACGCC,-0.143
8,ATGCTTAG,0.0516
9,ACGTAAAC,0.251
10,CCGCTCCG,-0.227
11,ATTAGGCC,-0.111
12,CTTGCCTC,0.425
13,AAACGTGC,0.118
14,CAGGGACG,0.0493
15,CTTGTAAC,0.281
16,CGTTTAGA,0.0393
17,GGAAGGGA,-0.292
18,CCCGTGGA,-0.314
19,ACTCCAGG,0.0384
20,ATCTTCAT,-0.0494
21,CTGTAGAA,0.191
22,CGAAGGTA,0.366
23,AATTACAA,0.362
24,CATCTGCA,-0.0636
25,AGGGTACC,0.0598
26,GCCTCGCC,-0.17

row,Sequence,PBM E-score
1,ATAGCACG,-0.00445
2,AATGCCTA,0.359
3,TGGAACAA,0.136
4,ACTTAAGG,0.157
5,AATTGCCC,0.0147
6,ATAGGCAC,0.491
7,ACGGCAAG,-0.116
8,CAGGCAGA,0.0294
9,ATACACCA,0.129
10,GATCCTCC,-0.303
11,GCCCCCTA,-0.355
12,CTAGGCTA,-0.18
13,GAGTGTAA,0.249
14,GTATTCCA,0.0481
15,ATAACATC,0.21
16,ACCTTAAA,-0.092
17,AATAGGAT,-0.00596
18,CGTTTACA,0.349
19,AGCACGTA,0.136
20,AAACGTGT,0.344
21,AGCGTGTC,0.205
22,ATTACGCC,0.102
23,AAATGTAG,0.151
24,AATAGGTC,0.0378
25,AGGAAAAA,0.352
26,AGGTGTAG,0.0602

row,Sequence,PBM E-score
1,GCGGTCAA,-0.0964
2,AACCGTAG,-0.229
3,CGGAAATC,-0.109
4,CAAAGAAC,0.197
5,TGAGAGAA,-0.0743
6,CCAGAACG,-0.0663
7,CAAAGCCC,-0.0136
8,CTGCCTGA,0.223
9,GACACGAC,0.31
10,ACGTTCCA,0.0401
11,AACTAGAT,0.138
12,CCTCGAGG,-0.336
13,GATCTAGC,-0.194
14,CGTGCCCC,0.00946
15,AGGTGTAA,0.26
16,ACGGTACT,-0.207
17,CAGGAGGG,-0.159
18,AATACACA,0.389
19,CGGGGCTA,-0.291
20,GGAGATAC,-0.137
21,AATTTTAG,0.004
22,GGCACGAA,0.271
23,TGAAGCCA,-0.0204
24,ATACTGCC,-0.204
25,GATGTTTA,0.125
26,GTGTGTAA,0.394

row,Sequence,PBM E-score
1,GCTCGGAC,-0.172
2,AGAGGCAG,-0.133
3,CTACATGA,0.361
4,TGCTTCAA,0.0489
5,GCCAGGCA,0.436
6,TCTACACA,0.361
7,ATAGGCGC,0.249
8,AAGCACTG,-0.0039
9,AAGCACCT,0.0273
10,AGCACGCG,0.17
11,CGTAGGAC,-0.166
12,CTAAAGGA,0.148
13,AGGTAATG,0.279
14,CAGGTCGA,0.148
15,CATCAGGG,-0.0517
16,CGAGCGCC,-0.0813
17,CGGGAACA,0.147
18,GACTAAAC,0.0174
19,GTACAGGA,0.343
20,AAGGCATC,0.381
21,AACAGGCG,0.167
22,CTACTGTC,-0.103
23,GACGCAAC,-0.0695
24,AGACGATC,-0.288
25,CAAAGGAC,-0.189
26,GCGTTCTA,-0.106

row,Sequence,PBM E-score
1,TAGCTAGA,-0.0751
2,AACAGCCT,0.0281
3,ACAAGGCA,0.449
4,ACAGGTAA,0.39
5,TGATGTAA,0.281
6,ACATGTAA,0.437
7,ACCAAGCA,-0.0877
8,GTGTACAA,0.325
9,GAGGTAAA,0.0852
10,AGTGATAG,0.0766
11,CACAACAG,0.181
12,AGAGTTTC,-0.198
13,ACACACGC,0.174
14,AAATACAA,0.281
15,ATCACACA,0.143
16,ATCAGGTA,0.256
17,CAACTACC,-0.02
18,GCCTGTTA,0.35
19,CACAGGTG,0.0773
20,GCTGGATA,0.0442
21,AGAGTTCC,-0.135
22,GTAATTAC,0.378
23,GCCTGCGA,0.35
24,AGGAGTAC,0.171
25,ATTCCTTA,0.211
26,GGCGTGAC,0.017

row,Sequence,PBM E-score
1,CTAAGGTA,0.226
2,CGCACGAC,-0.0534
3,CGCGTGAA,0.172
4,CCTGTTAA,0.297
5,CCAGGGGA,-0.363
6,AGTACCTA,0.342
7,CGAAGGTC,-0.313
8,AGTGTCGC,-0.0232
9,CCCTGGCC,-0.264
10,CTACCAGA,0.0177
11,CAGCCTGC,-0.106
12,CTAGGCAA,0.474
13,CTTCAAGC,-0.0397
14,CCTACTTC,-0.0137
15,AGGCTGTC,-0.15
16,ACGTGTTG,0.338
17,CTTATGTA,0.342
18,ATGGAACA,-0.111
19,TAGGTACA,0.36
20,ATTGCCTA,0.482
